# According to PubChem BioAssay:
# Inconclusive results are not listed. The list shows a part of the results. Active and inactive are the calls of the source. Cut-off read from the data, not from the text of the source, unless noted: active = binding response below about 72% or above about 130%; inactive = in between.
# Tests used:
# [1] = target: Regulator of G-protein signaling 16 (Homo sapiens) (UniProt O15492); test: small molecules altering RGS protein interactions with GNAO1 – biochemical, multiplexed beads, flow cytometry, RGS4/7/8/16/19, primary screen (AID 1504); conditions: multiplexed bead flow cytometry, measured here: RGS16 interaction, at 10 µM;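 note: fluorescently labeled Galpha-o bound to GDP with aluminium fluoride binding biotinylated RGS beads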
# [2] = target: Regulator of G-protein signaling 19 (Homo sapiens) (UniProt P49795); test: as above; conditions: multiplexed bead flow cytometry, measured here: RGS19 interaction, at 10 µM
# [3] = target: Regulator of G-protein signaling 7 (Homo sapiens) (UniProt P49802); test: as above; conditions: multiplexed bead flow cytometry, measured here: RGS7 interaction, at 10 µM
# [4] = target: Regulator of G-protein signaling 8 (Homo sapiens) (UniProt P57771); test: as above; conditions: multiplexed bead flow cytometry, measured here: RGS8 interaction, at 10 µM
# [5] = interference with biotin-avidin bead interaction – biochemical, flow cytometry, bead-based, counter-screen for RGS protein interaction modulators (AID 1783;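 active = inhibition above 50%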;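 note: median green fluorescence of gated singlet beads compared with DMSO control wells; 0% = DMSO wells and 100% = complete loss of bead fluorescence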); conditions: streptavidin beads, fluorescein-biotin binding; at 10 µM, stronger effect = higher value
# [6] = target: Guanine nucleotide-binding protein G(o) subunit alpha (Homo sapiens) (UniProt P09471); test: retest of RGS8-Galphao interaction hits – biochemical, multiplexed bead flow cytometry, single concentration, confirmation (AID 1836); conditions: bead-based flow cytometry RGS8-Galphao binding, fluorescence; at 10 µM; actives lie on both sides;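 note: Galphao activated as GDP AlF4 complex before binding bead RGS8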
# Sequence of Guanine nucleotide-binding protein G(o) subunit alpha (Homo sapiens) (P09471 whole entry, looked up): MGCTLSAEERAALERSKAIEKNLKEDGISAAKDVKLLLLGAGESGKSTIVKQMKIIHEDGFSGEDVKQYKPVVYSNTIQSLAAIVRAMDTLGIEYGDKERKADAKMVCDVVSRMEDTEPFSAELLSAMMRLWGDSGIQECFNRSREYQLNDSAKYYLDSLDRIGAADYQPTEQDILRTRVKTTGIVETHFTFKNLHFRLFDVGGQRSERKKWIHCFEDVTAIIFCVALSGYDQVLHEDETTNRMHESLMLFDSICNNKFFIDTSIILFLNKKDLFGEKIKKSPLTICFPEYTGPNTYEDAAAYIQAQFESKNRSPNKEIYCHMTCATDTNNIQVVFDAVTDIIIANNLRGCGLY
# [7] = target: Guanine nucleotide-binding protein G(o) subunit alpha (Homo sapiens) (UniProt P09471); test: retest of RGS7-Galphao interaction hits – biochemical, multiplexed bead flow cytometry, single concentration, confirmation (AID 1837; in the data active = response below about 75% or above about 130%; inactive = in between;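 note: fluorescent Galphao activated with GDP and aluminum fluoride binding bead-coupled RGS7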); conditions: bead-based flow cytometry RGS7-Galphao binding; at 10 µM; actives lie on both sides
# [8] = target: Regulator of G-protein signaling 16 (Homo sapiens) + Guanine nucleotide-binding protein G(o) subunit alpha (Homo sapiens) (UniProt O15492+P09471); test: RGS16 and Galphao interaction regulators – biochemical, single concentration, multiplexed bead flow cytometry, confirmation (AID 1838; in the data active = response below about 74% or above about 130%; inactive = in between;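 note: Galphao activated as the GDP aluminium fluoride complex binding bead-coupled RGS16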); conditions: bead-based flow cytometry, at 10 µM, actives lie on both sides
# Sequence of Regulator of G-protein signaling 16 (Homo sapiens) + Guanine nucleotide-binding protein G(o) subunit alpha (Homo sapiens) (O15492 whole entry, looked up): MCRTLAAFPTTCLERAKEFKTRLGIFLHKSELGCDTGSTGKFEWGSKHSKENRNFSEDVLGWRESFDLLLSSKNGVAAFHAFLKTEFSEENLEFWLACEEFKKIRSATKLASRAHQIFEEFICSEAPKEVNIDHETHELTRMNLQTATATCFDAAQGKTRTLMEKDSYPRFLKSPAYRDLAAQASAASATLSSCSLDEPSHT
# Sequence of Regulator of G-protein signaling 16 (Homo sapiens) + Guanine nucleotide-binding protein G(o) subunit alpha (Homo sapiens) (P09471 whole entry, looked up): as the sequence (P09471 whole entry, looked up) above
# [9] = target: Guanine nucleotide-binding protein G(o) subunit alpha (Homo sapiens) (UniProt P09471); test: RGS4 and Galphao interaction regulators – biochemical, single concentration, multiplexed bead flow cytometry, confirmation (AID 1840; in the data active = binding response below about 74% or above about 130%; inactive = in between); conditions: at 10 µM, actives lie on both sides
# [10] = target: Guanine nucleotide-binding protein G(o) subunit alpha (Homo sapiens) + Regulator of G-protein signaling 19 (Homo sapiens) (UniProt P09471+P49795); test: RGS19 interaction with Gαo, hit retest – biochemical, single point, multiplexed bead flow cytometry, confirmation (AID 1841; in the data active = response below about 50% or above about 160%; inactive = in between;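 note: 100% = no compound control and 0% = blank background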); conditions: bead-based flow cytometry RGS19-Galphao binding; at 10 µM; actives lie on both sides
# Sequence of Guanine nucleotide-binding protein G(o) subunit alpha (Homo sapiens) + Regulator of G-protein signaling 19 (Homo sapiens) (P09471 whole entry, looked up): as above
# Sequence of Guanine nucleotide-binding protein G(o) subunit alpha (Homo sapiens) + Regulator of G-protein signaling 19 (Homo sapiens) (P49795 whole entry, looked up): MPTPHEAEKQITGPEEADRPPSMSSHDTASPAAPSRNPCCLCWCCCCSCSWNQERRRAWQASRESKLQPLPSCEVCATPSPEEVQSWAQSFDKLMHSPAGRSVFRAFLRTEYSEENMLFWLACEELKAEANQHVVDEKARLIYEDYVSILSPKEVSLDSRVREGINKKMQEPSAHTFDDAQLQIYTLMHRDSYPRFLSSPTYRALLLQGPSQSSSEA
# [11] = rapamycin-like changes in RPL19A-GFP expression – cell-based, S. cerevisiae, multiplex flow cytometry, primary screen (AID 1862; in the data active = percent of DMSO control GFP below about 86%;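 note: lower values mimic rapamycin by blocking the RPL19A rise seen in DMSO cells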); conditions: S. cerevisiae RPL19A-GFP strain, flow cytometry fluorescence, 3 h; at 10 µM; stronger effect = lower value
# [12] = TOR pathway GLN3 branch reporter MEP2-GFP changes – S. cerevisiae, multiplex flow cytometry, primary screen (AID 1867;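 active = GFP response, as percent of the DMSO control, above the screen-wide mean plus 3 SD, about 139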;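 note: median GFP channel fluorescence of barcode-gated MEP2-GFP cells measured by flow cytometry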); conditions: S. cerevisiae MEP2-GFP strain, 3 h, at 10 µM, stronger effect = higher value, 100% means same as DMSO wells
# [13] = TOR pathway RTG branch CIT2 reporter changes – S. cerevisiae, GFP fusion, multiplex flow cytometry, primary screen (AID 1870;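 active = percent response above a set limit, the screen-wide mean plus 3 SD, cut at about 130% in these data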;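 note: barcoded CIT2-GFP strain pooled with four other GFP strains with rapamycin as positive control; median GFP fluorescence per well over plate mean of DMSO wells so 100% = DMSO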); conditions: S. cerevisiae CIT2-GFP expression, 3 h, at 10 µM, stronger effect = higher value
# [14] = TOR pathway LAP4-GFP level changes – S. cerevisiae, multiplex flow cytometry, primary screen (AID 1873;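 active = GFP signal, as percent of the solvent control, above the screen mean plus 3 SD, about 149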); conditions: S. cerevisiae LAP4-GFP expression, 3 h, at 10 µM, stronger effect = higher value
# [15] = yeast AGP1-GFP level changes, GLN3 branch – cell-based, multiplex flow cytometry, S. cerevisiae, primary screen (AID 1887;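 active = GFP signal above the screen-wide mean plus 3 SD, that is over about 124.5% of the solvent control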;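 note: AGP1-GFP fusion strain of S. cerevisiae within a five-strain barcoded multiplex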); conditions: 3 h, at 10 µM, stronger effect = higher value
# [16] = hit retest on RPL19A-GFP reporter strain – cell-based, S. cerevisiae, flow cytometry, cherry picks, mother/daughter gates, confirmation (AID 2270;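 active = GFP response below 50% of the DMSO control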); conditions: 3 h, at 10 µM, stronger effect = lower value, 100 = same GFP as DMSO wells
# [17] = yeast TOR pathway reporter LAP4-GFP change – cell-based, cherry picks, flow cytometry, mother/daughter gates, confirmation (AID 2271;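 active = GFP response above 150% of the DMSO control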;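 note: ratio of sample to DMSO plate mean so 100% equals DMSO level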); conditions: S. cerevisiae LAP4-GFP strain, 3 h, at 10 µM, stronger effect = higher value, 100 means same as DMSO control
# [18] = TOR pathway reporter MEP2-GFP, retest of hits – S. cerevisiae, flow cytometry GFP, cherry picks, confirmation (AID 2272;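 active = GFP response above 150% of the DMSO control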;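 note: ratio of well signal to plate DMSO mean so 100% equals DMSO level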); conditions: S. cerevisiae MEP2-GFP strain, 3 h, at 10 µM, stronger effect = higher value
# [19] = TOR pathway CIT2 reporter hit retest – S. cerevisiae, GFP fusion, cherry picks, mother/daughter gates, confirmation (AID 2274;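 active = GFP response above 150% of the DMSO level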); conditions: S. cerevisiae CIT2-GFP strain, flow cytometry, 3 h, at 10 µM, stronger effect = higher value
# [20] = reduced mouse 2C T cell binding to pMHC/ICAM-1 vesicles – MLPCN validation set, flow cytometry, LFA-1/ICAM-1 modulator project, pilot screen (AID 2523;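 active = response below a set limit, under 55% cells CD8-positive and vesicle-bound, and CD8 cells' 90th-percentile brightness under 279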;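 for vesicle binding response: mean PE anti-B7-1 fluorescence of CD8+ cells relative to row control; 100% = QL9-loaded vesicles with DMSO vehicle in the same plate row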); conditions: 2C mouse CD8+ T cells, at 7 µM, stronger effect = lower value; double positive events: measured here: CD8+/vesicle+ event percentage
# [21] = measured here: daughter cell gate
# [22] = measured here: mother cell gate
smiles,measurement,setting,value
Cc1ccc(S(=O)(=O)NCC(=O)OCC(=O)N2CCc3ccccc32)cc1,RGS16–Galpha-o binding response,[1],604%
same,RGS19–Galpha-o binding response,[2],93.8%
same,RGS7–Galpha-o binding response,[3],139%
same,RGS8–Galpha-o binding response,[4],117%
same,inhibition,[5],-1.7% (inactive)
same,binding response (% of control),[6],102% (inactive)
same,response (percent of control binding),[7],99.5% (inactive)
same,response (% of control binding),[8],98.9% (inactive)
same,binding response (% of control),[9],99.7% (inactive)
same,response (percent of control binding),[10],97.4% (inactive)
CCOC(=O)CCP(=O)(O)C(O)(c1ccccc1)c1ccccc1,inhibition,[5],2.2% (inactive)
same,binding response (% of control),[6],99.3% (inactive)
same,response (percent of control binding),[7],101% (inactive)
same,response (% of control binding),[8],101% (inactive)
same,binding response (% of control),[9],100% (inactive)
same,response (percent of control binding),[10],99.5% (inactive)
N=c1nc(N2CCCCC2)cc(N)n1O,percent of DMSO control GFP,[11],90.9% (inactive)
same,GFP response vs DMSO,[12],143% (active)
same,percent response of DMSO control,[13],107% (inactive)
same,GFP response vs DMSO,[14],86.4% (inactive)
same,"GFP response, % of DMSO",[15],90.1% (inactive)
same,GFP response vs DMSO,[16],97.4% (inactive)
same,GFP response vs DMSO,[16]; [21],97.4%
same,GFP response vs DMSO,[16]; [22],97.4%
same,GFP response relative to DMSO,[17],101% (inactive)
same,GFP response relative to DMSO,[17]; measured here: daughter cell gate response,101%
same,GFP response relative to DMSO,[17]; measured here: mother cell gate response,99.3%
same,GFP response vs DMSO,[18],98.3% (inactive)
same,"GFP response, % of DMSO",[19],99.7% (inactive)
same,"GFP response, % of DMSO",[19]; [21],103%
same,"GFP response, % of DMSO",[19]; [22],99.7%
same,double positive events,[20],59.7%
same,vesicle binding response,[20],117% (inactive)
Cc1ncoc1C(=O)NCCC(c1ccccc1)c1ccccc1,inhibition,[5],0.1% (inactive)
same,binding response (% of control),[6],101% (inactive)
same,response (percent of control binding),[7],110% (inactive)
same,response (% of control binding),[8],101% (inactive)
same,binding response (% of control),[9],103% (inactive)
same,response (percent of control binding),[10],111% (inactive)
